Among all 2,400 compounds or so, about 1,400 (58%) were called active.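 Rule for the calls: active = inhibition of 30% or more at any tested dose; inconclusive = primary hits over the limit that were never retested; inactive = the rest.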 The set was probably picked from earlier hits. This is one part of the list.

These results are taken from PubChem BioAssay AID624351 (Southern Research Specialized Biocontainment Screening …, 2012).

The assay can be described thus: coupled detection enzyme interference, dose response, artefact control for MgcRacGAP inhibitor project, biochemical, coupled enzyme counter-screen (AID 624351).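 For inhibition: 0% = median positive control wells and 100% = median negative control wells.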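 Note: signal is the ADP detection kit reading of free GDP without any GAP enzyme.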 Conditions: ADP Hunter coupled enzyme counter-screen, fluorescence, no MgcRacGAP; series mostly up to 80 µM; inhibition: at the top concentration.
As for `Cc1ccc(Nc2c(-c3ccco3)nc3ccccn23)cc1`, the “inhibition” value is 17.8% (inactive). Consider `COc1cc(/C=N/N=C2/C(=O)Nc3ccccc32)cc(OC)c1O`, for which the concentration for half-maximal inhibition (IC50) was 59.2 µM (active). As for `O=C(CSc1nnnn1-c1ccc(F)cc1)c1ccc(O)c(O)c1`, the half-inhibitory concentration (IC50) was 77.2 µM (active).

Consider `CN(c1ccccc1)c1ccc(/C=N/N2CCOCC2)cc1`, for which the IC50 was 36.8 µM (active).

Take `O=C1NC(=S)NC1=Cc1ccco1`: the “inhibition” value is -13.6% (inactive). For the molecule `COc1ccccc1N1CCN(CC(=O)c2ccc(F)cc2)CC1`, the “inhibition” value was -12.8% (inactive). Same read-out and setting: in the case of `O=C(N/N=C/c1ccc(F)cc1)c1cc(-c2ccco2)nc2ccccc12` it was -10.7% (inactive). For `Brc1cccc(OCCN2CCOCC2)c1`, the “inhibition” value was 17.5% (inactive).

Take `Cc1cc(O)ccc1Nc1nc(-c2cccs2)cs1`: the concentration for half-maximal inhibition (IC50) is 44 µM (active). Consider `COc1ccc(NCc2cc(=O)[nH]c3ccccc23)cc1`, for which the IC50 is 51.4 µM (active). Consider `c1ccc(CNc2ccc(N3CCOCC3)cc2)cc1`, for which the IC50 is 5.39 µM (active).

As for `N#C/C(=C/c1ccc(N2CCCCCC2)o1)c1ccc(Cl)cc1`, the “inhibition” value was 6.82% (inactive).

For `Nc1ccc(N2CCN(c3ccc(Cl)c(Cl)c3)CC2)cc1`, the IC50 was 20.5 µM (active). `CC(C)c1ccc(/C=N/N2CCCCC2)cc1`: the “inhibition” value was 15.9% (inactive).

In the case of `O=C(CCC1CCCC1)N1CCN(C2CCCC2)CC1`, the “inhibition” value was 18.7% (inactive). For `COc1cc(/C=N/NC(=O)c2cnccn2)ccc1O`, the IC50 is 25.9 µM (active). Turning to `CCN1CCN(CCCOc2ccc(Cl)cc2Br)CC1`, the “inhibition” value was 27.8% (inactive). Regarding `Cc1cc(C)c(S(=O)(=O)Nc2ccc(N(C)C)cc2)c(C)c1-n1cnnn1`, the IC50 is 44.4 µM (active). Regarding `CN(C)S(=O)(=O)c1cccc(NC(=O)CNCC2CCCCC2)c1`, the “inhibition” value is 15% (inactive). With `Nc1[nH]c2cc([N+](=O)[O-])ccc2c1-c1ccccn1`, the IC50 is 75.4 µM (active). `CN=c1scc(-c2ccco2)n1/N=C/c1ccc(O)c(O)c1`: the IC50 is 43.9 µM (active). Consider `Cc1cc(C)c2nc(C)cc(N/N=C/c3ccc(O)cc3)c2c1`, for which the half-maximal inhibitory concentration (IC50) was 32.9 µM (active). As to `Cc1c(Cl)cccc1Nc1n[nH]c(=S)s1`, the IC50 was 78.7 µM (active). As to `O=C(Nc1ccc(O)cc1)c1ccccc1OCc1ccccc1`, the IC50 is 44.8 µM (active). For `COc1cc(OC)c2cc[nH]c2c1`, the half-inhibitory concentration (IC50) was 80.5 µM (active). In the case of `COc1ccc(/C=N/n2c(-c3n[nH]c4c3CCC4)n[nH]c2=S)cc1OC`, the IC50 was 61.5 µM (active). As to `CCN1CCN(CCCOc2ccccc2-c2ccccc2)CC1`, the “inhibition” value was 21.3% (inactive). The same measure, in the same setting: the figure for `O=C1C(Cl)=C(NC(=O)c2ccccc2)C(=O)C(Cl)=C1NC(=O)c1ccccc1` is -0.63% (inactive); for `COc1cccc(NC2=C(C#N)C(=O)NC(c3cccc(OC)c3O)S2)c1` (stereo unspecified) it is 4.84% (inactive). Consider `Clc1nc(NCc2cccnc2)nc(N2CCOCC2)n1`, for which the “inhibition” value was 2.09% (inactive). `COc1cc(CN2CCN(Cc3ccc(C(F)(F)F)cc3)CC2)cc(OC)c1OC`: the “inhibition” value is 10.7% (inactive). On to `COc1ccc(/C=N/Nc2cc(C)nc3c(C)cccc23)cc1`, for which the “inhibition” value is 9.08% (inactive). With `COc1ccc(NC2CCCN(C(=O)c3ccccc3C(F)(F)F)C2)cc1` (stereo unspecified), the IC50 was 76.2 µM (active). For `CN(C)/N=C/c1ccc(N2CCOCC2)cc1`, the IC50 is 60.4 µM (active). Turning to `COc1cc(/C=C(\C#N)c2nc3ccccc3[nH]2)cc(OC)c1O`, the half-maximal inhibitory concentration (IC50) is 27.1 µM (active). Turning to `O=[N+]([O-])c1cc([N+](=O)[O-])c2nonc2c1Nc1ccc(O)cc1`, the half-maximal inhibitory concentration (IC50) is 44.7 µM (active).

With `COc1cc(/C=N\NC(=O)c2ccc(Cn3nc([N+](=O)[O-])c(Cl)c3C)o2)ccc1O`, the IC50 is 33.9 µM (active). The same measure, in the same setting: the figure for `C=CCn1c(=O)/c(=C/c2ccc(O)cc2)s/c1=C(/C#N)c1nnc2n1CCCCC2` is 58.7 µM (active). For `COc1ccc(OC)c(CN2CCN(Cc3cccc4ccccc34)CC2)c1`, the “inhibition” value is 19.4% (inactive). Regarding `c1ccc(-c2ccccc2OCCN2CCOCC2)cc1`, the “inhibition” value was 21.1% (inactive). As for `C=CCNC(=S)N1CCN(Cc2ccc3c(c2)OCO3)CC1`, the “inhibition” value is 15.3% (inactive).

As for `COc1ccccc1CN1CCN(C(=O)c2ccncc2)CC1`, the “inhibition” value is 18.7% (inactive).

`O=C1CCCC2=C1Sc1ccc(Cl)cc1N2`: the 50% inhibitory concentration (IC50) was 65.6 µM (active). Regarding `COc1ccc2nc(C)cc(N/N=C/c3cccc(OC)c3O)c2c1`, the “inhibition” value was 25% (inactive). Regarding `C=CCc1ccc(OCCOCCNCCCC)c(OC)c1`, the “inhibition” value is 16.3% (inactive). Turning to `O=C(Nc1ccccc1)C1=C(c2ccccc2)S(=O)(=O)CCS1(=O)=O`, the “inhibition” value is 3.93% (inactive). For `COc1ccc2c(c1)-c1c(ssc1=S)C(C)(C)N2`, the concentration for half-maximal inhibition (IC50) is 33.6 µM (active). Consider `O=C1C(SCCO)=C(SCCO)C(=O)c2ccccc21`, for which the IC50 entry was “inactive”. Turning to `COc1ccc(OCC(O)CN2CCCC2)cc1` (stereo unspecified), the “inhibition” value is 9.45% (inactive).

For `Cc1csc(=O)n1CC(=O)OC(C)C(=O)Nc1ccc(N(C)C)cc1` (stereo unspecified), the half-inhibitory concentration (IC50) was 56.8 µM (active). For the molecule `NC(=NCCCCCCN=C(N)/N=C(\N)Nc1ccc(Cl)cc1)/N=C(\N)Nc1ccc(Cl)cc1`, the “inhibition” value is 7.86% (inactive). Turning to `COc1ccc(C(=O)/C=C/c2ccc(O)cc2)c2c1CC(O)C(C)(C)O2` (stereo unspecified), the IC50 was 52.3 µM (active). As for `Cc1cc2[nH]c3c(c[n+](C)c4ccccc34)c2cc1C`, the “inhibition” value is 21.4% (inactive). Same read-out and setting: in the case of `O=C(Nc1ccc(O)cc1)c1ccc2c(c1)C(=O)N(Cc1ccccc1)C2=O` it was 22.7% (inactive). As to `COc1ccccc1N1CCN(/N=C/c2ccc(O)cc2O)CC1`, the IC50 is 70.9 µM (active). Turning to `CCOc1ccccc1CN1CCC(N2CCOCC2)CC1`, the “inhibition” value was 20.6% (inactive). Same read-out and setting: in the case of `COc1ccc(CN2CCN(Cc3cccc(F)c3)CC2)cc1OC` it was 13% (inactive). As to `COc1cc(/C=C2\C(=O)N(c3cccc(C(=O)O)c3)N=C2C)ccc1OCc1ccccc1`, the “inhibition” value was 3.07% (inactive). As for `COc1ccc(CCNC(=O)CNCC(c2ccccc2)N(C)C)cc1OC` (stereo unspecified), the “inhibition” value is 23.1% (inactive). Turning to `Cn1c(N2CCOCC2)c(/C=N/O)c2ccccc21`, the IC50 was 60.1 µM (active).

For the molecule `O=C(CNC(=O)c1ccco1)N/N=C/c1ccc(O)cc1O`, the concentration for half-maximal inhibition (IC50) was 78.5 µM (active). In the case of `COc1cccc(OC)c1NC(=O)CN1CCN(C)CC1`, the “inhibition” value was 25.3% (inactive). As for `CC(C)C1=Nc2cccc3cccc(c23)N1`, the IC50 was 26.5 µM (active).

Consider `CN(C)/C=C1\NC(=S)N(c2ccccc2)C1=O`, for which the 50% inhibitory concentration (IC50) was 71.9 µM (active). Take `COc1cc2c(cc1NC(=O)C(Cl)Cl)-c1ccc(NC(=O)C(Cl)Cl)cc1C2`: the IC50 is 71.4 µM (active). In the case of `O=C(O)c1c2c(nc3ccccc13)/C(=C/c1ccc(O)cc1)CCC2`, the IC50 is 60.2 µM (active).
